SMILES strings stand for the structures. Values joined by “and” are separate entries in the source; they are usually repeats but may differ in a detail not shown here. Equal entries are not always repeated. Structures can show the parent of a compound that is named as a salt. ± gives the standard deviation of the averaged measurements. In all, about 1,900 compounds were measured (“relative cell viability (CellTiter-Glo), compound alone”: median about 1, lowest 2% from about 0.16 on). What follows is part of a selection rich in the lowest values, with near analogues and random picks from the rest.

For this experiment, the system named is Hep3B. As to the kind of experiment: relative cell viability (CellTiter-Glo), compound alone (fraction); higher = more viable cells (less growth inhibition). The conditions noted are these: cabozantinib 0 µM; 4 days. (ATP-based viability assays read luminescence as a measure of living cells.)
With `Cc1ccc(C(=O)c2cc(O)c(O)c([N+](=O)[O-])c2)cc1` [Tolcapone], the relative cell viability worked out at 1.05 ± 0.076.

`C=CC(=O)Nc1ccc2ncnc(Nc3cccc(Br)c3)c2c1` returned a relative cell viability of 1.48 ± 0.24.

Turning to `NC(=S)N/N=C/c1ncccc1N` [Triapine], the relative cell viability was determined as 1.17 ± 0.017.

For `COc1cc(Nc2ncc(F)c(Nc3ccc4c(n3)N(COP(=O)(O)O)C(=O)C(C)(C)O4)n2)cc(OC)c1OC` [Fostamatinib (R788)], the relative cell viability was 0.843 ± 0.025.

`C/C(=C\c1ccc(C(=O)O)cc1)c1ccc2c(c1)C(C)(C)CCC2(C)C` [TTNPB (Arotinoid Acid)] registered a relative cell viability of 1.11 ± 0.1.

For the compound `CO[C@H]1C[C@@H]2CC[C@@H](C)[C@@](O)(O2)C(=O)C(=O)N2CCCC[C@H]2C(=O)O[C@H]([C@H](C)C[C@@H]2CC[C@@H](OP(C)(C)=O)[C@H](OC)C2)CC(=O)[C@H](C)/C=C(\C)[C@@H](O)[C@@H](OC)C(=O)[C@H](C)C[C@H](C)/C=C/C=C/C=C/1C` [Ridaforolimus (Deforolimus, MK-8669)], the relative cell viability came out at 1.07 ± 0.074.

For `CC(C)(C)C(=O)Nc1ccc2c(c1)C(=O)C(=O)c1ccccc1-2`, the relative cell viability came to 0.0728 ± 0.012.

As to `CC(=O)Nc1ccccc1` [Acetanilide], the relative cell viability came to 1.17 ± 0.044.

In turn, `CC1=CC(=O)c2ccccc2C1=O` [Menadione] gave a relative cell viability of 0.9362 ± 0.0074.

In the case of `NC(=O)CCCSc1nc(N)nc(-c2c(Cl)cc3c4c(cccc24)COC3)n1`, the relative cell viability was 0.19 ± 0.026.

Consider `Cc1[nH]c2ccccc2c1CCNC(=O)c1cccs1`, for which the relative cell viability came out at 1.19 ± 0.067.

On to `Cc1[nH]c2ccccc2c1CCNCc1ccc(/C=C/C(=O)NO)cc1` [Panobinostat (LBH589)], for which the relative cell viability amounted to 0.12 ± 0.019.

The compound `O=C(/C=C/c1cccc(S(=O)(=O)Nc2ccccc2)c1)NO` [Belinostat (PXD101)] showed a relative cell viability of 0.216 ± 0.019.

For `Cn1cc(-c2ccncc2)c(-c2ccc(OCc3ccc4ccccc4n3)cc2)n1`, the relative cell viability is 1.13 ± 0.025.

On to `COc1cc(Br)c(Nc2nc(-c3c(C)nc4ncccn34)cs2)c(Br)c1`, for which the relative cell viability was 0.601 and 0.575.

On to `O=C(Nc1ccccc1)c1ccccc1O` [Salicylanilide], for which the relative cell viability was 1.147 ± 0.0051.

As for `O=C(Nc1cc(C(F)(F)F)cc(C(F)(F)F)c1)c1cc(Cl)ccc1O`, the relative cell viability was 0.0996 ± 0.0025.

Compound `CC(ONC(=O)c1cc(C(F)(F)F)cc(C(F)(F)F)c1)C(=O)Nc1ccc(Cl)cc1` (configuration not stated) showed a relative cell viability of 1.02 ± 0.094.

Regarding `CN1CCN(Cc2ccc(-c3cnc4[nH]cc(-c5ccc6[nH]ccc6c5)c4c3)cc2)CC1`, the relative cell viability came out at 0.791 ± 0.033.

In turn, `CCNC(=O)c1noc(-c2cc(C(C)C)c(O)cc2O)c1-c1ccc(CN2CCOCC2)cc1` yielded a relative cell viability of 0.176 ± 0.04.

On to `CCNC(=O)c1noc(-c2cc(Cl)c(O)cc2O)c1-c1ccc(OC)cc1`, for which the relative cell viability was 0.15572 ± 2.3e-05.

For `CCNC(=O)c1[nH]nc(-c2cc(Cl)c(O)cc2O)c1-c1ccc(OC)cc1`, the relative cell viability came to 0.348 ± 0.025.

For the compound `COc1ccc2cccc(CCNC(C)=O)c2c1` [Agomelatine], the relative cell viability came to 1.1 ± 0.097.

Compound `CC(=O)Nc1ccc(NC(=S)NC(=O)c2ccc(C(C)(C)C)cc2)cc1` [Tenovin-1] came in with a relative cell viability of 0.269 ± 0.0096.

The compound `CC1(C)CC[C@]2(NC(=O)C(C)(F)F)CC[C@]3(C)[C@H](C(=O)C=C4[C@@]5(C)C=C(C#N)C(=O)C(C)(C)[C@@H]5CC[C@]43C)[C@@H]2C1` [Omaveloxolone (RTA-408)] displayed a relative cell viability of 0.206 ± 0.0087.

Regarding `COc1cc(N2CCN(C)CC2)ccc1Nc1nccc(-c2cn(C)c3cnccc23)n1`, the relative cell viability is 1.05 ± 0.027.

As for `CC(=O)N1CCN(CCOc2ccc(C3CCN(C4=Nn5c(nnc5C(F)(F)F)CC4)CC3)cc2)CC1`, the relative cell viability was 1.3 ± 0.037.

As to `CNc1cc(-c2cccc(Cl)c2Cl)nc(N)n1`, the relative cell viability was 1.1 ± 0.021.

For `Cc1[nH]nc2ccc(-c3cncc(OC[C@@H](N)Cc4ccccc4)c3)cc12`, the relative cell viability was 0.123 ± 0.0016.

Consider `Cn1nc(C(C)(C)C)cc1C(=O)N[C@@H](Cc1cccc(Cl)c1)C(=O)NCC#N` [Cathepsin Inhibitor 1], for which the relative cell viability turned out to be 1.151 ± 0.011.

`O=C(NCc1ccc(Oc2ccccc2)cc1)c1nc(-c2cc(Br)c(O)c(Br)c2)no1` registered a relative cell viability of 1.13 ± 0.022.

Compound `Cn1cc(CNCC2CCN(c3ncc(C(=O)NO)cn3)CC2)c2ccccc21` came in with a relative cell viability of 0.163 ± 0.029.

For the compound `O=C(NC1CC1)c1cc(-c2cccs2)on1` [Isoxazole 9 (ISX-9)], the relative cell viability amounted to 1.13 ± 0.015.

Compound `O=C(O)C(S)=Cc1c[nH]c2ccc(F)cc12` returned a relative cell viability of 1.27 ± 0.013.

In the case of `Cc1cc(C)c(CNC(=O)c2cc(-c3ccc(N4CCN(C)CC4)nc3)cc3c2c(C)cn3C(C)C)c(=O)[nH]1`, the relative cell viability was 1.078 ± 0.0077.

For the compound `O=C(/C=C/c1ccc(O)cc1)c1ccc(O)cc1O` [Isoliquiritigenin], the relative cell viability was found to be 0.904 ± 0.33.

Take `O=c1[nH]c(=O)n(C2CC(O)C(CO)O2)cc1Br` (configuration not stated) [Bromodeoxyuridine (BrdU)]: the relative cell viability amounted to 1.04 ± 0.082.

`CCCCc1nc2cc(/C=C/C(=O)NO)ccc2n1CCN(CC)CC` [Pracinostat (SB939)] returned a relative cell viability of 0.155 ± 0.046.

On to `CN(C)Cc1ccc(S(=O)(=O)n2ccc(/C=C/C(=O)NO)c2)cc1` [Resminostat], for which the relative cell viability is 0.781 ± 0.029.

Consider `Cc1ccc(S(=O)(=O)c2ccc([N+](=O)[O-])o2)cc1`, for which the relative cell viability was determined as 0.2656 ± 0.0026.

`O=[N+]([O-])c1cn2c(n1)OC[C@@H](OCc1ccc(OC(F)(F)F)cc1)C2` yielded a relative cell viability of 1.05 ± 0.064.

The compound `COC(=O)CC[C@H](NC(=O)[C@H](CC(=O)OC)NC(=O)OCc1ccccc1)C(=O)N[C@H](C(=O)N[C@@H](CC(=O)OC)C(=O)CF)C(C)C` showed a relative cell viability of 1.25 ± 0.12.

As for `CC(C)(Cc1ccc2ccccc2c1)NC[C@@H](O)COc1cccc(Cl)c1C#N`, the relative cell viability is 1.09 ± 0.051.

With `O=C(NCC1(c2nc(-c3ccccc3)cs2)CCOCC1)c1cccc(-c2noc(C(F)(F)F)n2)c1`, the relative cell viability was 1.1 ± 0.12.

Take `Clc1ccc(NN=C(c2ccccc2)c2ccccn2)nc1`: the relative cell viability was found to be 0.0829 ± 0.0081.

`O=C(Nc1cccc(Cl)c1)c1ccccn1` returned a relative cell viability of 0.9222 ± 0.0036.

Compound `COc1ccc(CCc2nc3cc(-c4c(C)noc4C)ccc3n2C[C@H](C)N2CCOCC2)cc1Cl` displayed a relative cell viability of 0.925 ± 0.092.

The compound `CNC(=O)[C@H](Cc1c[nH]c2ccccc12)NC(=O)[C@@H](CC(=O)NO)CC(C)C` [Ilomastat (GM6001, Galardin)] yielded a relative cell viability of 1.05 ± 0.021.

For the compound `Cc1ccc(NC(=O)c2ccc(CN3CC[C@H](N(C)C)C3)c(C(F)(F)F)c2)cc1Nc1nccc(-c2cncnc2)n1` [Bafetinib (INNO-406)], the relative cell viability turned out to be 1.13 ± 0.047.

In turn, `CCCN1CCCC[C@H]1C(=O)Nc1c(C)cccc1C` [Ropivacaine HCl] displayed a relative cell viability of 1.02 ± 0.075.

For `CC[C@@H](C)Nc1cc(C(=O)N[C@H]2C[C@H]3CC[C@@H](C2)N3c2ccc(C(=O)C3CC3)cn2)c(C)cc1C(N)=O`, the relative cell viability worked out at 0.213 ± 0.014.

For the compound `O=C(O)Cn1nnc(-c2cc(N3CCC(Oc4cc(F)ccc4Br)CC3)no2)n1`, the relative cell viability came to 1.05 ± 0.024.

In the case of `CC(C)(C)c1cc(/C=C(\C#N)C(N)=S)cc(C(C)(C)C)c1O` [Tyrphostin AG 879], the relative cell viability turned out to be 1.04 ± 0.053.

The compound `FC(F)(F)Oc1ccc2nc(-c3ccc(OCCOCCOc4ccc(-c5nc6ccc(OC(F)(F)F)cc6[nH]5)nc4)cn3)[nH]c2c1` displayed a relative cell viability of 0.708 ± 0.0018.

The compound `O=C(O)CCCc1c[nH]c2ccccc12` [3-Indolebutyric acid (IBA)] returned a relative cell viability of 1.11 ± 0.1.

Compound `O=C(/C=C/c1ccc(CN(CCO)CCc2c[nH]c3ccccc23)cc1)NO` [LAQ824 (Dacinostat)] returned a relative cell viability of 0.124 ± 0.015.

The compound `OCc1c[nH]c2ccccc12` [Indole-3-carbinol] displayed a relative cell viability of 1.007 ± 0.0087.

Regarding `COc1cc(C(=O)N2CCC(N3CCN(C)CC3)CC2)ccc1Nc1ncc2c(n1)N(C)c1ccccc1C(=O)N2C`, the relative cell viability amounted to 1.02 ± 0.019.

The compound `Cc1cc(F)c(Nc2ncnc3cc(OCc4ccccc4)ccc23)cc1O` displayed a relative cell viability of 1.17 ± 0.027.

In the case of `COC[C@H](NC(=O)c1cnc(C)s1)C(=O)N[C@@H](COC)C(=O)N[C@@H](Cc1ccccc1)C(=O)[C@@]1(C)CO1` [Oprozomib (ONX 0912)], the relative cell viability worked out at 0.123 ± 0.005.

`CC(C)C[C@H](NC(=O)[C@H](Cc1ccccc1)NC(=O)c1cnccn1)B(O)O` [Bortezomib (PS-341)] showed a relative cell viability of 0.329 ± 0.066.

In the case of `COc1ccc(C[C@H](NC(=O)[C@H](C)NC(=O)CN2CCOCC2)C(=O)N[C@@H](Cc2ccccc2)C(=O)[C@@]2(C)CO2)cc1`, the relative cell viability is 0.1525 ± 0.00028.

Regarding `COC(=O)[C@H](Cc1ccccc1)NC(=O)[C@@H](N)CC(=O)O` [Aspartame], the relative cell viability stood at 1.09 ± 0.15.

In turn, `CC(C)C[C@H](NC(=O)[C@H](CCc1ccccc1)NC(=O)CN1CCOCC1)C(=O)N[C@@H](Cc1ccccc1)C(=O)N[C@@H](CC(C)C)C(=O)[C@@]1(C)CO1` [Carfilzomib (PR-171)] came in with a relative cell viability of 0.193 ± 0.016.

For the compound `CC(NC(=O)C(Cc1ccccc1)NC(=O)OCc1ccccc1)C(=O)CF` (configuration not stated), the relative cell viability came to 0.951 ± 0.043.

The compound `CC(C)N(C[C@H]1O[C@@H](n2cnc3c(N)ncnc32)[C@H](O)[C@@H]1O)[C@H]1C[C@@H](CCc2nc3cc(C(C)(C)C)ccc3[nH]2)C1` showed a relative cell viability of 1.12 ± 0.029.

The compound `C[C@H]1O[C@@H](O[C@H]2[C@@H](O)C[C@H](O[C@H]3[C@@H](O)C[C@H](O[C@H]4CC[C@@]5(C)[C@H](CC[C@@H]6[C@@H]5C[C@@H](O)[C@]5(C)[C@@H](C7=CC(=O)OC7)CC[C@]65O)C4)O[C@@H]3C)O[C@@H]2C)C[C@H](O)[C@@H]1O` [Digoxin] returned a relative cell viability of 0.0999 ± 0.0026.

`C[C@H]1Oc2cc(cnc2N)-c2c(nn(C)c2C#N)CN(C)C(=O)c2ccc(F)cc21` came in with a relative cell viability of 1.12 ± 0.049.

In turn, `Cn1cc(C2=C(c3cn(CCCSC(=N)N)c4ccccc34)C(=O)NC2=O)c2ccccc21` [Ro 31-8220 Mesylate] returned a relative cell viability of 1.05 ± 0.1.

`C/C(=N\NC(=O)c1cccc(S(=O)(=O)N2CCOCC2)c1)c1cc(Cl)ccc1O` showed a relative cell viability of 1.08 ± 0.014.

With `COc1ccc(S(=O)(=O)N(C(C)=O)c2ccccc2/C=C/c2cc[n+]([O-])cc2)cc1`, the relative cell viability was 0.855 ± 0.05.

As for `NC[C@@](O)(c1ccc(Cl)cc1)c1ccc(-c2cn[nH]c2)cc1`, the relative cell viability was found to be 0.23 ± 0.029.

`COc1c(C)cnc(Cn2cnc3c(Cl)nc(N)nc32)c1C` returned a relative cell viability of 0.19 ± 0.017.

As to `O=C(Cc1cccc(OC(F)(F)F)c1)Nc1ccc(CCCCc2nnc(NC(=O)Cc3ccccn3)s2)nn1`, the relative cell viability came out at 1.04 ± 0.35.

Compound `O=C1NC(=O)C(c2cnc3ccccn23)=C1c1cn2c3c(cc(F)cc13)CN(C(=O)N1CCCCC1)CC2` registered a relative cell viability of 1.28 ± 0.1.

Compound `COc1ccccc1S(=O)(=O)Nc1ccc2c(c1)CN(C)C(=O)N2` came in with a relative cell viability of 0.881 ± 0.091.

`Cc1ncc(CCCN(C)C)cc1Nc1ncc2c(n1)-c1ccc(C(F)(F)F)cc1NC(=S)C2` showed a relative cell viability of 0.81 ± 0.023.

For the origin of these results see the supplement of paper PMC9399229.
